hgDAF-12 ag = agonists of H. glycines DAF-12 nuclear receptor; activation, % at 6.8 µM; HEK293 GAL4-hgDAF12 UAS-luciferase reporter, agonist luminescence; normalized to butyrate control; 370,000 compounds, 1.8% hits; AID 687014;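 active = activation above a cutoff set at the mean of all screened compounds plus 3 SD, cut at about 10% in these data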;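 also: 0% = DMSO wells and 100% = sodium butyrate wells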
hcDAF-12 act = activators of H. contortus DAF-12 nuclear receptor | HEK293 hcDAF-12 lit1-tk-luc reporter, luminescence; 0% DMSO, 100% Δ7-dafachronic acid | activation, % at 6.8 µM | 370,000 compounds, 1.4% hits;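 active = activation above the mean of all tested compounds plus 3 SD, cut at about 5.5% in these data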;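 also: 100% = response to 3 µM Δ7-dafachronic acid high control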
DAX1 inh-1 = inhibitors of DAX1 repression of SF-1 activated StAR promoter. 370,000 compounds, 1.1% hits. inhibition, % at 6.8 µM. HEK293T StAR-luciferase reporter, SF-1/DAX-1 repression relief;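 active = inhibition above the mean over all tested compounds plus 3 SD, cut at about 3.6% in these data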;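 also: 0% = DAX-1 cells with DMSO and 100% = cells lacking DAX-1 with DMSO; higher inhibition means more luminescence from relief of DAX-1 repression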
ssDAF-12 act = activates DAF-12 receptor from parasite S. stercoralis; 370,000 compounds, 1% hits; HEK293 ssDAF-12/GRIP1 lit1-tk-luc reporter, luminescence; % of 3 µM dafachronic acid response; activation, % at 6.8 µM;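 active = activation above the mean over all tested compounds plus 3 SD, cut at about 0.9% in these data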;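 also: 0% = DMSO-only wells and 100% = 3 µM delta7-dafachronic acid wells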
DAX1 inh-2 = inhibits human nuclear receptor DAX1; 340,000 compounds, 0.99% hits; P51843; inhibition, % at 6.75 µM; HEK293 Gal4-DAX1 luciferase reporter, luminescence;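 active = inhibition above the mean over all tested compounds plus 3 SD, cut at about 4.2% in these data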;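 also: 0% = DAX1-transfected cells with DMSO and 100% = empty-vector control cells with DMSO; inhibition shows as a rise in luminescence from relieved DAX1 repression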
hgDAF12 ag = confirmation of H. glycines DAF-12 agonists | shares compounds with hgDAF-12 ag | HEK293 GAL4-hgDAF12 luciferase reporter, agonist mode; percent of butyrate response | activation, % at 6.8 µM | 3,300 compounds, 80% hits;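 active = mean activation over triplicate wells above the hit cutoff derived from the earlier primary screen, cut at about 11% in these data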;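 also: 0% = DMSO low control and 100% = 2 mM sodium butyrate high control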
LXR ag 2 = LXR-beta agonism as DAF-12 counter-screen. shares compounds with hgDAF-12 ag. HEK293 Gal4-LXR luciferase reporter, 24 h. activation, % at 6.8 µM. 3,300 tested, under 10 active. AID 743051;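 active = mean activation of the triplicate above a set limit carried over from the primary screen, none filed active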
Target sequence (P55055 whole entry, looked up, the tested form may be a part): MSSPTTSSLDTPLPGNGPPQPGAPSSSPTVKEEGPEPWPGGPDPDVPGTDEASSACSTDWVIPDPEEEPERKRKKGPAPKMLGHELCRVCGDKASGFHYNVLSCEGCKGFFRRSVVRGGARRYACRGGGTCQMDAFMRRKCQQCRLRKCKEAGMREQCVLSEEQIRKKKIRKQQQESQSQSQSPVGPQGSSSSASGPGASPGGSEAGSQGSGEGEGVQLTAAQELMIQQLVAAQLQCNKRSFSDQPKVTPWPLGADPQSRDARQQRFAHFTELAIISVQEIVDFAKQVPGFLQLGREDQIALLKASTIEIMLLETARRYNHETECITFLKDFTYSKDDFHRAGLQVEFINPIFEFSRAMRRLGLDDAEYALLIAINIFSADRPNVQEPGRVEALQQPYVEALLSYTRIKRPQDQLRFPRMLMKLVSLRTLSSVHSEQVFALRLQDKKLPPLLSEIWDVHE
Numbers without * were called inactive; nt = not tested or not shown. A selection: hits, their analogues and other compounds. The true share with any hit is near 4.1%.

SMILES	hgDAF-12 ag	hcDAF-12 act	DAX1 inh-1	ssDAF-12 act	DAX1 inh-2	hgDAF12 ag	LXR ag 2
O=C1C(Cl)=C(N2CCCCCC2)C(=O)N1c1ccc(Cl)cc1	-1	-1	-1	0	0	nt	nt
OC(c1ccccc1)(c1ccccc1)C1CCN(CCCNc2cccc(Br)c2)CC1	-1	-2	0	0	nt	nt	nt
O=[N+]([O-])c1ccc(O)c(/C=N/Nc2ccccc2Cl)c1	16*	2	2	0	0	10	1
C/C(CC(=O)NCc1ccc(Cl)cc1)=N\NC(=O)c1ccccc1F	14*	1	2	1.5*	2	0	0
COc1ccc(-n2cc(-c3ccccc3)nc2SC)cc1	15*	3	2	-1	3	11*	0
Cc1cc2sc(NC(=O)c3ccco3)nc2cc1Cl	14*	4	3	-1	2	20*	1
CCc1ccc(-c2cc(C(=O)N/N=C/c3ccccn3)[nH]n2)cc1	18*	4	2	0	4.5*	3	0
Cc1nc2c(oc3ccccc32)c(=O)o1	14*	6.1*	1	0	2	9	0
CCc1cc2c(=O)c(-c3nc4ccccc4n3C)c(COCC(=O)O)oc2cc1O	1	2	1	0	0	nt	nt
c1ccc(CCCCc2ccncc2)cc1	2	-1	-1	-1	-1	nt	nt
Fc1ccc(-c2nc3ccc(Cl)cn3c2Cc2ccsc2)cc1	9	-1	1	-1	nt	nt	nt
CCCC(=O)Nc1ccc(NC(=O)c2ccccn2)cn1	13*	3	2	1.2*	2	9	0
Cc1ccc(-c2cc(C(=O)N/N=C/c3c[nH]c4ccccc34)[nH]n2)cc1	14*	0	-2	-1	-2	6	0
C/C(=N\NC(=O)c1ccn[nH]1)c1cn(C)nc1C	15*	3	2	1.3*	2	10	0
Cc1cc(=O)nc2c3ccccc3n(CC(=O)NCCC3=CCCCC3)n12	0	4	-2	0	0	nt	nt
O=C(COC(=O)c1ccccc1C(=O)c1ccccc1)NCc1ccc(F)cc1	16*	-1	1	-1	0	2	0
COC(=O)[C@]12C[C@H](CC(=O)N3CCC(c4ccccc4)CC3)C(=O)N(CCC3=CCCCC3)C1=C[C@H](C(C)C)O[C@@H]2C1CC1	0	0	0	-1	nt	nt	nt
Cc1ccc(OCC(=O)N/N=C\c2ccc(O)cc2)c([N+](=O)[O-])c1	1	-2	0	-2	-1	nt	nt
COc1cc(SC)ccc1C(=O)NCCOc1ccc(F)cc1	17*	4	3	-1	1	10	0
CN(C)c1ccc(/C=C2\CCCc3c2nc2ccccc2c3C(=O)O)cc1	13*	5.7*	1	1.6*	1	13*	0
Cc1ccsc1C(=O)NNC(=O)C1CC=CCC1C(=O)O (stereo unspecified)	17*	5	4.2*	1.4*	2	5	0
C#CCNC(=O)C[C@H]1C[C@@]2(C(=O)OC)C(=C[C@H](C(C)C)O[C@@H]2C2CC2)N(Cc2cccc3ccccc23)C1=O	-1	-1	-1	-1	nt	nt	nt
CCN(C(=O)COC(=O)c1ccc2c(c1)OCO2)c1c(N)n(Cc2ccccc2)c(=O)[nH]c1=O	-1	-2	-1	-1	0	nt	nt
CCC(=O)Nc1cccc(NC(=S)NC(=O)c2cc3ccccc3o2)c1	16*	5	2	1	2	22*	1
CN1CCN(C(=O)c2ccccc2NC(=O)c2sc3ccccc3c2Cl)CC1	-1	0	0	-1	2	nt	nt
SMILES	hgDAF-12 ag	hcDAF-12 act	DAX1 inh-1	ssDAF-12 act	DAX1 inh-2	hgDAF12 ag	LXR ag 2
CN(c1ccc(OCC(=O)OCC(=O)c2c(N)n(C)c(=O)n(C)c2=O)cc1)S(=O)(=O)c1ccc2ccccc2c1	0	-2	0	-1	1	nt	nt
CC(c1ccccc1)c1nnc(NC(=O)Nc2ccccc2)s1 (stereo unspecified)	3	-1	1	-1	-1	nt	nt
Cn1ccc2cc(OCc3ccccc3)ccc21	22*	4	4.2*	1.4*	3	15*	1
O=C(N/N=C/c1ccccn1)c1cc(-c2ccc3ccccc3c2)n[nH]1	22*	5	3	0	1	1	0
C#CCN1CC(N(C)CCCO)CS1(=O)=O (stereo unspecified)	1	0	0	-2	nt	nt	nt
O=C(N/N=C/c1ccco1)c1cc(-c2ccc3ccccc3c2)n[nH]1	15*	3	2	0	2	0	0
COCC1CCN(C(=O)C2CCC(=O)N(C3CCCC3)C2)CC1 (stereo unspecified)	4	4	0	0	0	nt	nt
CN(C)CCCN1C(=O)c2cccc3cccc(c23)C1=O	4	4	0	0	0	nt	nt
O=c1/c(=C\c2ccc3c(c2)OCO3)sc2n1CCCN=2	19*	3	3	0	4.6*	14*	1
OC(c1ccc(Cl)cc1)C(O)c1nc2ccccc2[nH]1 (stereo unspecified)	2	0	-1	-2	0	nt	nt
CCOC(=O)c1sc(NC(=S)NC(=O)c2ccccc2)nc1C	16*	5.9*	3	0	2	12*	0
Cc1ccc(C(=O)N2CCc3ccccc32)o1	15*	5	3.8*	2.1*	1	16*	1
Cc1nc(Nc2ccccc2F)c2oc3ccccc3c2n1	5	1	0	-1	0	nt	nt
COC(=O)C1CN(C(=O)OC(C)(C)C)C2=C1C(=O)CC(C)(C(=O)OC(C)(C)C)C2 (stereo unspecified)	-1	-2	0	-1	nt	nt	nt
C/C(=N\Nc1nncc2ccccc12)c1ccc(OCC(=O)N(C)C)cc1	16*	5	2	0	1	4	0
Cc1ccc(-c2nnc(SCc3ccccc3F)o2)cc1	16*	5.7*	4	1	3	15*	1
Cc1ccc(-c2nc3ccccc3nc2Cl)cc1	-1	-2	1	-1	1	nt	nt
COc1ccccc1N/C=C/c1onc(C)c1[N+](=O)[O-]	9	4	3	0	-2	nt	nt
Cc1cc(C(=O)CSc2ncccn2)c(C)n1-c1cccc(F)c1	14*	6.1*	4.3*	2.3*	2	15*	1
O=C(Nc1cccc(Br)c1)OC1CC2CC1[C@H]1CCCCN1[C@H]2Cc1ccccc1 (stereo partly specified)	-3	2	0	0	nt	nt	nt
O=C(O)CCC(=O)Nc1ccccc1C(=O)NCCc1ccccc1	19*	5.9*	2	1	1	7	0
Oc1oc(-c2ccccc2)nc1/C=N/c1ccccn1	16*	2	3	-1	1	9	0
